According to ChEMBL document CHEMBL3988442, “University of Dundee, Small-Polar-MMV Screening Library” (2021):
Screen size: about 48,000 compounds; about 13,000 (27%) showed an effect of 50% or more. The list shows a part of the results.

System: Wolbachia pipientis
Test: Anti-Wolbachia Cell-Based Screen
Assay type: functional
Parameters: scale not given: in the data most compounds retested in dose-response had high values
Details: 5 µM

| SMILES | Percent Effect |
| --- | --- |
| c1cc(C2CCN(Cc3nc(C4CC4)no3)CC2)[nH]n1 | 45.49% |
| Cc1c2ncn(CC(=O)c3ccccc3)c(=O)c2nn1C | 11.22% |
| Cc1cccc2cc(CNCCCN3CCOCC3)c(=O)[nH]c12 | -14.11% |
| CC(C)Oc1cccc(CN(C)C(=O)Nc2cccn(C)c2=O)c1 | -28.92% |
| Cc1cccc(C2CCCN(C(=O)c3ccncc3)C2)n1 (configuration not stated) | 137.8% |
| Cc1nc(C2(NC(=O)NCc3cc(C#N)ccc3F)CCCC2)no1 | -8.279% |
| CC(C)c1nc2n(n1)CC(NCC(=O)NCCC1=CCCCC1)CC2 (configuration not stated) | -9.722% |
| c1cc(C2CCN(Cc3nc(-c4ccsc4)no3)CC2)[nH]n1 | -22.06% |
| O=C(OCc1cccc(F)c1)c1cccc(C(=O)N2CCCC2)n1 | -9.061% |
| CC1(C)CN(C(=O)CCc2nc(-c3ccncc3)no2)CCO1 | 17.48% |
| O=C(CN1CCOc2ccccc2C1)N1Cc2cnn(CCO)c2C1 | 6.512% |
| CC(Cn1cncn1)NC(=O)Nc1ccc(COC2CCCC2)cc1 (configuration not stated) | -11.48% |
| O=C(NCC1CCOC1)c1ccc(-c2ccccc2)[nH]c1=O (configuration not stated) | 96.09% |
| O=C1c2cccnc2OC(CN2CCOCC2)CN1Cc1cccs1 (configuration not stated) | 106% |
| CCn1ncnc1C(C)NC(=O)C1CCN(C(C)C)CC1 (configuration not stated) | -6.672% |
| CN1CCC(NC(=O)c2cc(F)cc(Cl)c2O)C1=O (configuration not stated) | 115.3% |
| Cc1n[nH]c(C)c1-c1nccnc1CC1CCN(S(C)(=O)=O)C1 (configuration not stated) | 111.1% |
| CC1N(c2cnn(C)c2)C(=O)COC12CCN(c1ccccn1)CC2.O=C(O)C(F)(F)F (configuration not stated) | 138.6% |
| COCC1CN(C(=O)Cc2ccccn2)Cc2c1cnn2CC1CC1.O=C(O)C(F)(F)F.O=C(O)C(F)(F)F (configuration not stated) | -11.65% |
| Cc1noc(CCCC(=O)NC(C)c2nnc3n2CCC3)n1 (configuration not stated) | -11.73% |
| COCCO[C@@H]1CCN(C(=O)c2ccc(C)o2)[C@@H]1Cc1cccnc1.O=C(O)C(F)(F)F | 18.38% |
| COc1cccc(OCc2cc(C(=O)N3CC(O)C3)n[nH]2)c1 | -9.479% |
| Cc1ccc(O)c(C(=O)N2CCCC2c2nncn2CC(C)C)c1 (configuration not stated) | -6.935% |
| CN(C)C(=O)N1CCCC2(CCN(Cc3ccc(Cl)c(F)c3)C2)C1 (configuration not stated) | 2.484% |
| N#Cc1csc(CN(CC(=O)N2CCCC2)CC2CCCO2)c1 (configuration not stated) | 4.573% |
| CCOC(=O)c1n[nH]cc1CN1CCOC(Cc2ccccc2)C1 (configuration not stated) | 4.032% |

| SMILES | Percent Effect |
| --- | --- |
| Cc1ccc(-n2c(COCC(=O)O)nc3c(C)cccc32)nc1 | -11.98% |
| CC(C)N1CCC(c2nccnc2Nc2cnccn2)CC1 | 128.3% |
| Cc1noc(C)c1CN1CCCCC1c1nc(-c2ccccc2)no1 (configuration not stated) | 11.76% |
| Cc1cccnc1NC(=O)C(C)Cn1nc(C(F)(F)F)cc1C (configuration not stated) | 5.887% |
| CSCC(C)(O)CNc1ncccc1I (configuration not stated) | 15.53% |
| CCOc1cc(C)nc(N2CCN(C(=O)c3cc(Cl)c[nH]3)CC2)n1 | 4.417% |
| COc1ccccc1C(N)CC(C)C (configuration not stated) | -3.152% |
| O=S(=O)(Cc1ccccc1F)NC(CO)c1ccco1 (configuration not stated) | 6.014% |
| COc1cc(/C=C/c2ncc(C(=O)O)s2)cc(OC)c1 | 4.44% |
| Cc1cc(C)n(-c2nc(C(=O)NCCN3CCC(C)CC3)cs2)n1 | 74.92% |
| COc1ccnc(N2CCN(CC(=O)N3CCOCC3)CC2)n1 | 3.835% |
| CN(C)c1nc2c(c(N3CCC4(CC3)CNC(=O)C4)n1)CCCC2 | 100.7% |
| COCC(=O)N1CCN(C(=O)C2CCCCC2)[C@@H](C(=O)OC)C1 | -2.41% |
| CC(Nc1cccc(CN2CCOC2=O)c1)C(=O)Nc1ccccc1F (configuration not stated) | -4.647% |
| O=C(NCCCc1ccc(F)cc1)c1ccc(N2CCOCC2)cc1 | -12.9% |
| CCn1ccnc1CNCC(c1ccc(C)s1)N1CCOCC1 (configuration not stated) | 53.4% |
| CC(CN1CCN(C)CC1)NC(=O)c1cc(Cl)c2c(c1)OCO2 (configuration not stated) | -52.56% |
| O=C(c1ccc(N2CCCC2)nn1)N1CCCc2ccc(F)cc21 | -11.11% |
| Nc1ncccc1CN1C[C@@H](C(=O)O)[C@H](c2cccc(F)c2)C1 | -4.464% |
| Fc1cccc(N2CCc3ncnc(C4CC4)c3CC2)c1 | 8.314% |
| COc1ncccc1NC(=O)NCC1CCS(=O)(=O)C1 (configuration not stated) | -8.215% |
| Cc1cnc(-c2nc(C3CCN(Cc4ccccc4O)CC3)no2)cn1 | 140.6% |
| Cc1cnn(CC2CCCN2C(=O)c2c(F)cccc2Cl)c1 (configuration not stated) | 118.3% |
| Cc1cccc(CN2CCN(C(=O)c3cc(Cl)c[nH]c3=O)CC2)c1 | -10.72% |
| O=C(c1ccccc1F)N1CCN(c2ccc(-n3cccc3)nn2)CC1 | -6.21% |
| CN1C(Cn2cccn2)C[C@@H]2CN(C(=O)c3cccc(C#N)c3)CC[C@@H]21.O=C(O)C(F)(F)F.O=C(O)C(F)(F)F (some centres not stated) | 118.1% |
